From PubChem BioAssay
Compounds with a hit are over-represented: about 9.5% of the library has one in this group of screens.
HPGD inh: inhibitors of human 15-hydroxyprostaglandin dehydrogenase (HPGD). P15428. purified HPGD, NADH fluorescence kinetic, PGE2 substrate. Potency, µM, for inactives: at the highest dose activity change, negative = inhibition, actives largely listed as inhibitors. 150,000 tested, 4.3% active. AID 894; active means well fitted inhibition curve with a large enough effect, not every such curve was filed as active; inconclusive means small, poorly fitted or top-dose-only effect, or another doubt; inactive means no such curve, though single readings can be large or run the other way
Target sequence (P15428 whole entry, looked up): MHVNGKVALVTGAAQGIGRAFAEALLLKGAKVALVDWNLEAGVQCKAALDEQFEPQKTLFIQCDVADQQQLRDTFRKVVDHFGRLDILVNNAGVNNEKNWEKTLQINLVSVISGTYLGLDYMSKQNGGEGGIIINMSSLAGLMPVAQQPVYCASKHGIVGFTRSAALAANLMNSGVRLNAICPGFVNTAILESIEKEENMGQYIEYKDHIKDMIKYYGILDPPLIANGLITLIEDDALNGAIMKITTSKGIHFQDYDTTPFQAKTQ
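20 nM HPGD preincubated 15 min at room temperature with compound in 50 mM Tris-HCl pH 8, 0.01% Tween 20. Started with 1 mM NAD+ and 30 uM prostaglandin E2; NADH fluorescence (360/450 nm) read 5 times over 30-s intervals, last minus first.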
Tau FP inhib: blocks human tau fibril formation measured by polarization; P10636; K18 P301L tau heparin fibrillization, Alexa594 FP, 6 h; Potency, µM (highest dose often 57.7 µM), inactives show top-dose activity, negative = inhibition, actives largely listed as inhibitors; 280,000 tested, 0.39% active; AID 1468; further: nearly all actives have a fitted effect of over 55% in size
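Compound effects on tau fibrillization are measured by Alexa 594 fluorescence polarization (ex 555, em 632 nm). K18 P301L tau is used at 15 uM with 0.24 uM labeled tracer, and 20 uM heparin induces aggregation over 6 hr at 37 C.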
Tau fluor cs: counter-screen for tau fibril formation inhibitors. Potency, µM (series often up to 57.7 µM), for inactives: at the highest dose activity change, negative = decrease. tau K18 P301L Alexa594 fluorescence, heparin fibrillization. 280,000 tested, 0.93% active. AID 1463; further: nearly all actives have a fitted effect of over 55% in size
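Human K18 P301L tau (15 uM unlabeled plus 0.24 uM Alexa 594-labeled, final) in 100 mM sodium acetate pH 7 was mixed with compound and 20 uM heparin and incubated 6 hr at 37 C.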
NPSR antag: antagonists of human neuropeptide S receptor cAMP signaling. CHO-NPSR cells, cAMP TR-FRET, antagonist mode. Potency, µM (doses to about 38.3 µM), without a hit: top-dose activity change, negative = inhibition, actives largely listed as inhibitors. 220,000 tested, 1% active. AID 1461; further: nearly all actives have a fitted effect of over 50% in size
Target sequence (Q6W5P4 whole entry, looked up): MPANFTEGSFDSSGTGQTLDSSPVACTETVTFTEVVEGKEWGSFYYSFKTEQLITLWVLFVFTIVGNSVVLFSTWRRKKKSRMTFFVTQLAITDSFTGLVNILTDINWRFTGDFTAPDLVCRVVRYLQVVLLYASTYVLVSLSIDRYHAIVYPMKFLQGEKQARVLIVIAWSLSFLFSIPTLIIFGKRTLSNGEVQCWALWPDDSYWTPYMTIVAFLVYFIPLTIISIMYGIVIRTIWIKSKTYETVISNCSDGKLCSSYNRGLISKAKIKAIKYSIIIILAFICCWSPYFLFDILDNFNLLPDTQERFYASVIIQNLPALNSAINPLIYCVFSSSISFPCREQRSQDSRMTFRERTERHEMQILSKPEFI
ALDH1A1 inh: inhibitors of human aldehyde dehydrogenase 1A1; P00352; Purified ALDH1A1, NADH fluorescence, propionaldehyde substrate; Potency, µM (series often up to 75.3 µM), for the others: at the highest dose activity, negative = inhibition, most hits filed as inhibitors; 220,000 tested, 7.3% active; active means well fitted inhibition curve with a large enough effect, not every such curve was filed as active; inconclusive means small, poorly fitted or top-dose-only effect, or another doubt; inactive means no such curve, though single readings can be large or run the other way;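 further: plate controls were no enzyme wells and a reference inhibitor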
Tau fibril ThT: blocks human tau fibril formation measured by thioflavin T | P10636 | recombinant tau K18 P301L (four-repeat tau fragment), heparin-induced fibrillization, ThT fluorescence | Potency, µM (top dose mostly 57.4 µM), for inactives: at the top dose activity, negative = inhibition, actives largely listed as inhibitors | 270,000 tested, 2.1% active; further: nearly all actives have a fitted effect of over 55% in size
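Tau K18 P301L fragment (15 uM unlabeled plus 0.24 uM Alexa 594-labeled) in 100 mM sodium acetate pH 7 with compound, fibrillization induced by 20 uM heparin for 6 hr at 37 C. Thioflavin T (30 uM) added, fluorescence read after 1 hr (ex 450, em 510 nm).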
* hit, by the source's call; ? = inconclusive; . = no result given; [ ] = another dose, or the depositor's remark. Unless noted, the call rests on the fitted dose curve; in most records, active means well fitted curve in the direction sought with a large enough effect; inconclusive means small, poorly fitted or top-dose-only effect, or another doubt; inactive means no such curve, though single readings can be large; an effect the other way counts as inactive or inconclusive. Unless noted, on the % scale 0 is the no-effect control and ±100 the full control effect; potency means the concentration at half of the fitted maximal effect.

SMILES	HPGD inh	Tau FP inhib	Tau fluor cs	NPSR antag	ALDH1A1 inh	Tau fibril ThT
Cc1noc(/C=C/N(C)C)c1S(=O)(=O)N1CCCC(C(=O)NC(C)c2ccccc2)C1 (stereo unspecified)	32µM*	-6%	2%	-27%[46.1 µM]	7.5µM*	-4%
C=CCn1c(=O)/c(=C/c2cc(OC)c(OC)c(OC)c2)s/c1=C(/C#N)c1nc2ccccc2n1C	-26%	8%	-7%	-13%[46.1 µM]	1.4µM*	?
O=C(CSc1nc(C2CCCCC2)nc2ccccc12)N1CCCC1	.	-8%	-13%	46%	-2%	-13%
CCOc1ccc(NC(=S)N(CCc2c(C)[nH]c3ccccc23)Cc2ccco2)cc1	-17%	?	13µM*[quencher]	-16%	-3%	?
CC(=O)C1=C(C)NC(SCC(N)=O)=C(C#N)C1c1sccc1C (stereo unspecified)	?	-1%	-10%	-2%[46.1 µM]	?	-14%
COC(=O)c1c([N+](=O)[O-])c(OC)c(OC)c(OC)c1[N+](=O)[O-]	.	3%	-19%	-16%	-9%	-13%
O=C(CSc1nc2ccccc2c(=O)n1Cc1ccco1)N1CCCCCC1	-20%	1%	-7%	?	?	-8%
COn1c(SC(C)C)nc2ccccc2c1=O	-13%	-14%	-12%	-9%[46.1 µM]	3%	-3%
COc1ccc(Nc2nc(N)nc(CSc3nc(C)cc(C)n3)n2)cc1	.	8%	-14%	12%	1%	-11%
COc1ccc(NC(=O)Cn2cnc3sc(C)c(S(=O)(=O)N4CCN(C)CC4)c3c2=O)cc1OC	.	7%	3%	22%	-2%	-1%
COc1cc(C2C(C#N)=C(N)OC3=C2C(=O)CC(C)(C)C3)cc([N+](=O)[O-])c1O (stereo unspecified)	.	-5%	-14%	49%	-6%	?
COc1cc(/C=C/C(=O)OCC(=O)NC(=O)NC(C)C)cc(S(=O)(=O)N2CCc3ccccc32)c1OC	.	-3%	-23%	-19%	5%	-7%
COc1ccc(-c2csc(NC(=O)CCS(=O)(=O)c3ccccc3)n2)c(OC)c1	.	9%	?	-5%	.	?
COc1ccc(Nc2nc(-c3cccs3)cs2)c(OC)c1	-2%	11%	16µM*[quencher]	-7%[46.1 µM]	?	11µM*
COCCn1c(C23CC4CC(CC(C4)C2)C3)n[nH]c1=S	25µM*	-3%	-10%	0%[46.1 µM]	-101%	-10%
COc1ccc(-c2cc(C(F)(F)F)nc(SCCC(=O)Nc3ccc(F)cc3F)n2)cc1	.	?	-21%	.	.	1%
COc1ccc2nc(NNC(=O)COc3ccccc3)sc2c1	.	0%	-11%	-2%	20µM*	?
C/C(=C\CO)CCC(C)CCCC(C)CCCC(C)C (stereo unspecified)	-9%	-6%	0%	.	-16%	-6%
O=C1N=C(N2CCOCC2)S/C1=C\c1cccs1	.	2%	-14%	36%	?	-24%
Oc1ccc2c(c1)C1CCCC1(N1CCOCC1)O2 (stereo unspecified)	?	?	-26%	-1%[46.1 µM]	18µM*	?
CC1(C)OC(=O)N(Cc2ccco2)C1(C)O (stereo unspecified)	-17%	-5%	-3%	4%[46.1 µM]	18µM*	?
COc1cc(/C=N/Nc2nc(-c3ccc(S(=O)(=O)N(C)C)cc3)cs2)ccc1O	.	3%	13µM*[quencher]	?	.	10µM*
CCOc1ccc(NC(=O)c2cc3c(s2)-c2ccccc2OC3)cc1	.	-13%	?	.	.	?
O=C(c1ccc2c(c1)N(Cc1cccc(Cl)c1)C(=O)c1ccccc1S2(=O)=O)N1CCCCCC1	.	-8%	-14%	.	.	-1%
Nc1nonc1N/N=C/c1c(O)ccc2ccccc12	.	5%	10µM*[quencher]	-22%	-3%	?
SMILES	HPGD inh	Tau FP inhib	Tau fluor cs	NPSR antag	ALDH1A1 inh	Tau fibril ThT
CCOC(=O)C1=C(O)/C(=C/c2ccc(-c3ccccc3C(=O)O)o2)SC1=Nc1ccc(OC)cc1	?	5%	-7%	-6%[46.1 µM]	?	16µM*
Cc1ccc(-c2cn3c(n2)sc2cc(C(=O)NCCCc4ccccc4)ccc23)c(C)c1	.	-8%	-14%	.	.	11%
Cc1ccc2scc(N3CCc4ccccc4C3)c(=O)c2c1	.	?	?	.	.	7.1µM*
COc1ccc(OC)c(NC(=O)C(=S)NC2CCCCC2)c1	.	-12%	?	-28%	8.9µM*	?
COc1c(Cl)cc(C(=O)Nc2ccccc2C(=O)O)cc1Cl	14µM*	3%	-7%	5%[46.1 µM]	13µM*	2%
O=C(c1cccc(Br)c1)N1CCCC1	18µM*	5%	-4%	-2%[46.1 µM]	9%	-13%
CNC(=S)N(CCc1c(C)[nH]c2ccccc12)Cc1ccco1	.	7%	-29%	-21%	-5%	-11%
C=CCn1cc(C(=O)OCC)c(=O)c2ccc(F)cc21	.	-3%	-5%	16%	5%	-3%
CSc1ccc(S(=O)(=O)N(CC(=O)NN=C2CCN(C)CC2)c2ccc(C)cc2)cc1	.	-6%	-9%	10%	5µM*	-4%
COc1ccc(N2CCN(C(c3cc4cc(C)ccc4[nH]c3=O)c3nnnn3Cc3ccccc3)CC2)cc1 (stereo unspecified)	-20%	3%	?	-30%[46.1 µM]	14µM*	?
Cc1onc(-c2ccccc2)c1C(=O)O/N=C(\N)c1ccc([N+](=O)[O-])o1	.	-3%	-20%	9%	?	-14%
Cc1ccccc1-c1nc2ccccc2c(=O)n1/N=C/c1ccccc1[N+](=O)[O-]	22µM*	-4%	-4%	-27%[46.1 µM]	14µM*	2%
CC(C(=O)OCC(=O)Nc1ccc2c(c1)OCO2)N1C(=O)c2ccccc2C1=O (stereo unspecified)	-19%	7%	1%	5%[46.1 µM]	7.1µM*	-9%
O=C(Nc1ccc(Cl)cc1)N[C@@H]1c2c(ccc3ccccc23)OC[C@@H]1CO	-7%	32µM*	?	-26%[46.1 µM]	7%	9%
Cc1ccc(-c2nnc(SCC(=O)N3CCc4ccccc43)o2)cc1	.	-3%	-5%	.	.	-18%
CCOC(=O)C1=C(C)NC2=C(C(=O)c3ccccc32)C1c1cccnc1 (stereo unspecified)	-16%	6%	-9%	-7%[46.1 µM]	3%	?
CC(C)C(=O)N1CCN(c2ccc(NC(=O)c3ccc([N+](=O)[O-])o3)cc2Cl)CC1	.	0%	-8%	3.2µM*	?	?
O=C(O)c1ccc2c(c1)ncn2C1CCCCC1	-11%	6%	-4%	-5%[46.1 µM]	-4%	-7%
CC(C)CN1C(=O)c2ccc(C(=O)Nc3ccccn3)cc2C1=O	-9%	-2%	-14%	-6%[46.1 µM]	1.1µM*	-13%
